In the supplement of paper PMC4466140:

Columns and labels:
Experiment in all cases: SPOT peptide array binding signal intensity (averaged, normalized) (arbitrary units (background-subtracted, floor 0; scale differs between SH3 domains)); higher = stronger binding of the SH3 domain to the peptide
[1] = biological target: CaNbp2
Summary of the method: (§1)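 Four yeast species supplied the SH3 domains, which were expressed as GST fusions in E. coli BL21(DE3) and purified on glutathione Sepharose. Incubation with cellulose membranes carrying synthetic 15-mer peptides, cysteines exchanged for serines, ran overnight at 4°C at 10 μg/ml in TBS-based blocking buffer. Binding signal is reported as normalized, background-subtracted spot intensity averaged over replicates, in arbitrary units not shared between domains.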

[2] = biological target: CaRvs167
Summary of the method: as §1

[3] = biological target: CaRvs167-3
Summary of the method: as §1

[4] = biological target: CaSho1
Summary of the method: as §1

[5] = biological target: CaSla1-D1-D2
Summary of the method: as §1

[6] = biological target: CaSla1-D3
Summary of the method: as §1

[7] = biological target: ScAbp1
Summary of the method: as §1

[8] = biological target: ScBbc1
Summary of the method: as §1

[9] = biological target: ScBem1-D1
Summary of the method: as §1

[10] = biological target: ScBzz1-D1
Summary of the method: as §1

[11] = biological target: ScBzz1-D2
Summary of the method: as §1

[12] = biological target: ScCyk3
Summary of the method: as §1

[13] = biological target: ScFus1
Summary of the method: as §1

[14] = biological target: ScHof1
Summary of the method: as §1

[15] = biological target: ScHse1
Summary of the method: as §1

[16] = biological target: ScLsb1
Summary of the method: as §1

[17] = biological target: ScLsb2
Summary of the method: as §1

[18] = biological target: ScLsb3
Summary of the method: as §1

[19] = biological target: ScLsb4
Summary of the method: as §1

[20] = biological target: ScMyo3
Summary of the method: as §1

[21] = biological target: ScMyo5
Summary of the method: as §1

[22] = biological target: ScNbp2
Summary of the method: as §1

[23] = biological target: ScPex13
Summary of the method: as §1

[24] = biological target: ScRvs167
Summary of the method: as §1

[25] = biological target: ScSho1
Summary of the method: as §1

[26] = biological target: ScSla1-D1-D2
Summary of the method: as §1

[27] = biological target: ScSla1-D3
Summary of the method: as §1

[28] = biological target: SpAbp1-D1
Summary of the method: as §1

[29] = biological target: SpBbc1
Summary of the method: as §1

[30] = biological target: SpBzz1-D1
Summary of the method: as §1

[31] = biological target: SpBzz1-D2
Summary of the method: as §1

[32] = biological target: SpCyk3
Summary of the method: as §1

[33] = biological target: SpHof1
Summary of the method: as §1

[34] = biological target: SpHof1-2
Summary of the method: as §1

[35] = biological target: SpHof1-3
Summary of the method: as §1

[36] = biological target: SpHse1
Summary of the method: as §1

[37] = biological target: SpLsb1
Summary of the method: as §1

[38] = biological target: SpLsb4
Summary of the method: as §1

[39] = biological target: SpMyo1
Summary of the method: as §1

[40] = biological target: SpNbp2
Summary of the method: as §1

[41] = biological target: SpPex13
Summary of the method: as §1

[42] = biological target: SpRvs167
Summary of the method: as §1

[43] = biological target: SpSla1-D1-D2
Summary of the method: as §1

[44] = biological target: SpSla1-D3
Summary of the method: as §1

[45] = biological target: AgAbp1
Summary of the method: as §1

[46] = biological target: AgBbc1
Summary of the method: as §1

[47] = biological target: AgBem1-D1
Summary of the method: as §1

[48] = biological target: AgBzz1-D1
Summary of the method: as §1

[49] = biological target: AgBzz1-D2
Summary of the method: as §1

[50] = biological target: AgCyk3
Summary of the method: as §1

[51] = biological target: AgFus1
Summary of the method: as §1

[52] = biological target: AgHof1
Summary of the method: as §1

[53] = biological target: AgHse1
Summary of the method: as §1

[54] = biological target: AgLsb1
Summary of the method: as §1

[55] = biological target: AgLsb4
Summary of the method: as §1

[56] = biological target: AgMyo5
Summary of the method: as §1

[57] = biological target: AgNbp2
Summary of the method: as §1

[58] = biological target: AgRvs167
Summary of the method: as §1

[59] = biological target: AgSho1
Summary of the method: as §1

[60] = biological target: AgSla1-D1-D2
Summary of the method: as §1

[61] = biological target: AgSla1-D3
Summary of the method: as §1

[62] = biological target: CaAbp1-D1
Summary of the method: as §1

[63] = biological target: CaAbp1-D2
Summary of the method: as §1

[64] = biological target: CaBbc1
Summary of the method: as §1

[65] = biological target: CaBem1-D1
Summary of the method: as §1

[66] = biological target: CaBzz1-D1
Summary of the method: as §1

[67] = biological target: CaBzz1-D2
Summary of the method: as §1

[68] = biological target: CaCyk3
Summary of the method: as §1

[69] = biological target: CaFus1
Summary of the method: as §1

[70] = biological target: CaHof1
Summary of the method: as §1

[71] = biological target: CaHse1
Summary of the method: as §1

[72] = biological target: CaLsb1
Summary of the method: as §1

[73] = biological target: CaLsb4
Summary of the method: as §1

[74] = biological target: CaMyo5
Summary of the method: as §1

ILARAILTIPRVLDK was tested, and the “SPOT peptide array binding signal intensity” value [1] was 290, the “SPOT peptide array binding signal intensity” value [2] was 99.3 and the “SPOT peptide array binding signal intensity” value [3] was 854. The “SPOT peptide array binding signal intensity” value [4] was 1420, the “SPOT peptide array binding signal intensity” value [5] was 15 and the “SPOT peptide array binding signal intensity” value [6] was 118. The “SPOT peptide array binding signal intensity” value [7] was 6, the “SPOT peptide array binding signal intensity” value [8] was 3.5 and the “SPOT peptide array binding signal intensity” value [9] was 8. The “SPOT peptide array binding signal intensity” value [10] was 41.5, the “SPOT peptide array binding signal intensity” value [11] was 299 and the “SPOT peptide array binding signal intensity” value [12] was 70. The “SPOT peptide array binding signal intensity” value [13] was 1530, the “SPOT peptide array binding signal intensity” value [14] was 0.5 and the “SPOT peptide array binding signal intensity” value [15] was 1470. The “SPOT peptide array binding signal intensity” value [16] was 11.5, the “SPOT peptide array binding signal intensity” value [17] was 55 and the “SPOT peptide array binding signal intensity” value [18] was 117. For the same binder, the “SPOT peptide array binding signal intensity” value [19] was 5, the “SPOT peptide array binding signal intensity” value [20] was ≤ 0 and the “SPOT peptide array binding signal intensity” value [21] was ≤ 0. For the same binder, the “SPOT peptide array binding signal intensity” value [22] was 305, the “SPOT peptide array binding signal intensity” value [23] was 59.2 and the “SPOT peptide array binding signal intensity” value [24] was 4.83. For the same binder, the “SPOT peptide array binding signal intensity” value [25] was 1560, the “SPOT peptide array binding signal intensity” value [26] was 145 and the “SPOT peptide array binding signal intensity” value [27] was 18. The “SPOT peptide array binding signal intensity” value [28] was 7.5, the “SPOT peptide array binding signal intensity” value [29] was 56.5 and the “SPOT peptide array binding signal intensity” value [30] was 553. The “SPOT peptide array binding signal intensity” value [31] was 1.5, the “SPOT peptide array binding signal intensity” value [32] was 8.5 and the “SPOT peptide array binding signal intensity” value [33] was 82.2. For the same binder, the “SPOT peptide array binding signal intensity” value [34] was 8.5, the “SPOT peptide array binding signal intensity” value [35] was 158 and the “SPOT peptide array binding signal intensity” value [36] was 613. For the same binder, the “SPOT peptide array binding signal intensity” value [37] was 2.25, the “SPOT peptide array binding signal intensity” value [38] was 42 and the “SPOT peptide array binding signal intensity” value [39] was 1.5. For the same binder, the “SPOT peptide array binding signal intensity” value [40] was 207, the “SPOT peptide array binding signal intensity” value [41] was 131 and the “SPOT peptide array binding signal intensity” value [42] was 39.2. The “SPOT peptide array binding signal intensity” value [43] was ≤ 0 and the “SPOT peptide array binding signal intensity” value [44] was 10.

VLRFLGFPLPIFEKG was tested, and the “SPOT peptide array binding signal intensity” value [45] was 2, the “SPOT peptide array binding signal intensity” value [46] was ≤ 0 and the “SPOT peptide array binding signal intensity” value [47] was 24.5. For the same binder, the “SPOT peptide array binding signal intensity” value [48] was 15, the “SPOT peptide array binding signal intensity” value [49] was ≤ 0 and the “SPOT peptide array binding signal intensity” value [50] was ≤ 0. The “SPOT peptide array binding signal intensity” value [51] was 393, the “SPOT peptide array binding signal intensity” value [52] was 9 and the “SPOT peptide array binding signal intensity” value [53] was 845. For the same binder, the “SPOT peptide array binding signal intensity” value [54] was 7.75, the “SPOT peptide array binding signal intensity” value [55] was 36 and the “SPOT peptide array binding signal intensity” value [56] was 0.5. For the same binder, the “SPOT peptide array binding signal intensity” value [57] was ≤ 0, the “SPOT peptide array binding signal intensity” value [58] was 1.67 and the “SPOT peptide array binding signal intensity” value [59] was 31. The “SPOT peptide array binding signal intensity” value [60] was 3, the “SPOT peptide array binding signal intensity” value [61] was 2 and the “SPOT peptide array binding signal intensity” value [62] was 4. For the same binder, the “SPOT peptide array binding signal intensity” value [63] was 3.5, the “SPOT peptide array binding signal intensity” value [64] was ≤ 0 and the “SPOT peptide array binding signal intensity” value [65] was ≤ 0. For the same binder, the “SPOT peptide array binding signal intensity” value [66] was ≤ 0, the “SPOT peptide array binding signal intensity” value [67] was 0.25 and the “SPOT peptide array binding signal intensity” value [68] was ≤ 0. The “SPOT peptide array binding signal intensity” value [69] was 3750, the “SPOT peptide array binding signal intensity” value [70] was ≤ 0 and the “SPOT peptide array binding signal intensity” value [71] was 35.8. The “SPOT peptide array binding signal intensity” value [72] was 1, the “SPOT peptide array binding signal intensity” value [73] was ≤ 0 and the “SPOT peptide array binding signal intensity” value [74] was ≤ 0. For the same binder, the “SPOT peptide array binding signal intensity” value [1] was 129, the “SPOT peptide array binding signal intensity” value [2] was 8.5 and the “SPOT peptide array binding signal intensity” value [3] was 22.2. For the same binder, the “SPOT peptide array binding signal intensity” value [4] was 496, the “SPOT peptide array binding signal intensity” value [5] was 4 and the “SPOT peptide array binding signal intensity” value [6] was 4. For the same binder, the “SPOT peptide array binding signal intensity” value [7] was 1.5, the “SPOT peptide array binding signal intensity” value [8] was 1.5 and the “SPOT peptide array binding signal intensity” value [9] was 11.5. For the same binder, the “SPOT peptide array binding signal intensity” value [10] was 24, the “SPOT peptide array binding signal intensity” value [11] was 14 and the “SPOT peptide array binding signal intensity” value [12] was 80.5. For the same binder, the “SPOT peptide array binding signal intensity” value [13] was 404, the “SPOT peptide array binding signal intensity” value [14] was ≤ 0 and the “SPOT peptide array binding signal intensity” value [15] was 2000. The “SPOT peptide array binding signal intensity” value [16] was ≤ 0, the “SPOT peptide array binding signal intensity” value [17] was ≤ 0 and the “SPOT peptide array binding signal intensity” value [18] was ≤ 0. The “SPOT peptide array binding signal intensity” value [19] was ≤ 0, the “SPOT peptide array binding signal intensity” value [20] was 0.5 and the “SPOT peptide array binding signal intensity” value [21] was ≤ 0. The “SPOT peptide array binding signal intensity” value [22] was 19, the “SPOT peptide array binding signal intensity” value [23] was ≤ 0 and the “SPOT peptide array binding signal intensity” value [24] was ≤ 0. The “SPOT peptide array binding signal intensity” value [25] was 662, the “SPOT peptide array binding signal intensity” value [26] was 3 and the “SPOT peptide array binding signal intensity” value [27] was ≤ 0. For the same binder, the “SPOT peptide array binding signal intensity” value [28] was 1, the “SPOT peptide array binding signal intensity” value [29] was ≤ 0 and the “SPOT peptide array binding signal intensity” value [30] was 3.5. For the same binder, the “SPOT peptide array binding signal intensity” value [31] was 1, the “SPOT peptide array binding signal intensity” value [32] was 3 and the “SPOT peptide array binding signal intensity” value [33] was 13.8. The “SPOT peptide array binding signal intensity” value [34] was 5.5, the “SPOT peptide array binding signal intensity” value [35] was 486 and the “SPOT peptide array binding signal intensity” value [36] was 1290. The “SPOT peptide array binding signal intensity” value [37] was ≤ 0, the “SPOT peptide array binding signal intensity” value [38] was ≤ 0 and the “SPOT peptide array binding signal intensity” value [39] was ≤ 0. The “SPOT peptide array binding signal intensity” value [40] was 37.5, the “SPOT peptide array binding signal intensity” value [41] was 5 and the “SPOT peptide array binding signal intensity” value [42] was ≤ 0. The “SPOT peptide array binding signal intensity” value [43] was 3 and the “SPOT peptide array binding signal intensity” value [44] was 1.
